# ChEMBL document CHEMBL3988442, “University of Dundee, Small-Polar-MMV Screening Library” (2021)
# Out of some 48,000 compounds screened, about 13,000 (27%) showed an effect of 50% or more. Some of the results follow.
# Test system: Wolbachia pipientis
# Assay: Anti-Wolbachia Cell-Based Screen
# Format: functional
# Set-up: scale not given: in the data most compounds retested in dose-response had high values
# Conditions: 5 µM
row,Compound,Percent Effect [%]
1,O=C(CC(F)(F)F)N1C[C@H]2CCN[C@H]2C1,92.17
2,CN(Cc1cc(C2CC2)on1)C(=O)CN1CC(c2ccccc2)CC1=O (centres undefined),-9.848
3,Cc1nocc1C(=O)N1CCOC2(COCCN(C(C)C)C2)C1.O=C(O)C(F)(F)F (centres undefined),91.68
4,CN(C)C(=O)CN1CCC2(CCCN(Cc3cccnc3)C2)C1=O.O=C(O)C(F)(F)F.O=C(O)C(F)(F)F (centres undefined),-8.484
5,Cc1nn(C)c(C)c1C(C(=O)O)N1CC=C(c2ccccc2)CC1 (centres undefined),-20.97
6,O=C(Cc1ccccc1)N1CCN(Cc2noc(C3CC3)n2)CC1,0.1776
7,CCS(=O)(=O)NC[C@]12COC[C@H]1CN(Cc1ccccn1)C2.O=C(O)C(F)(F)F.O=C(O)C(F)(F)F,3.316
8,Cl.Cl.O=C1NC2(CCNCC2)CC1c1ccncc1 (centres undefined),-8.002
9,Cc1cccc(CN2CCN3C(=O)NC[C@H]3C2)n1,-6.805
10,c1ccc(CO[C@@H]2CN(Cc3ccoc3)[C@@H]3COC[C@@H]32)nc1,117.8
11,O=C(O)C(F)(F)F.O=C(O)C(F)(F)F.c1cncc(CO[C@H]2CO[C@@]3(CCN(Cc4ccoc4)C3)C2)c1,-6.874
12,CN1CCN(S(=O)(=O)C2CC2)Cc2cccnc21,113.9
13,CCN1CCN(C)C(=O)C12CCN(C(=O)Cc1ccccn1)CC2.O=C(O)C(F)(F)F,105.5
14,Cc1nc(CN2CCOC3(CCCC3)C2)no1,71.5
15,Cc1noc(C)c1CN1CCO[C@H]2[C@H](Oc3ccccn3)CC[C@@H]21.O=C(O)C(F)(F)F.O=C(O)C(F)(F)F,-5.059
16,CN(C)C(=O)C1CCC2(CCNCC2)C1.O=C(O)C(F)(F)F (centres undefined),-33.97
17,O=C(Cn1ccc2c(Cl)cccc21)N1CCC2(CC1)OCCO2,11.16
18,Cc1ccc(OCC(=O)N2CCN[C@H]3CS(=O)(=O)C[C@H]32)cn1,-8.198
19,CCN1CCNC(=O)C12CCN(C(=O)Cc1ccccn1)CC2,118.9
20,O=C(O)C(F)(F)F.c1cnc(N2CCCC3(COCCN(CC4CC4)C3)C2)nc1 (centres undefined),-4.915

row,Compound,Percent Effect [%]
1,CNCc1cn(C[C@H]2CC3CCN2C[C@@H]3C(=O)Nc2ccccc2)nn1 (some centres undefined),-4.498
2,Cc1c(C(=O)O)nnn1Cc1cccc(C(F)(F)F)c1,6.81
3,CCc1noc(CN2CCOC3(CCCC3)C2)n1,98.78
4,CN(Cc1ccco1)[C@@H]1CN(Cc2cccnc2)[C@@H]2CCCO[C@H]12.O=C(O)C(F)(F)F.O=C(O)C(F)(F)F.O=C(O)C(F)(F)F,8.312
5,O=C(c1nc(=O)[nH]c2ccccc12)N1CCCC2(CCNC2)C1 (centres undefined),12.22
6,CN(C)c1ncc2c(n1)C1(CCN(Cc3cccnc3)C1)COC2 (centres undefined),-5.079
7,CC[C@H]1CN2CC[C@H]1C[C@@H]2CNC(=O)c1ccco1,-12.57
8,Cc1cc(C(=O)N[C@H]2COC[C@@H]2N2CCOCC2)c2ccc(F)cc2n1,-11.09
9,CN(C)CCOCc1cncc2c1CCN(C1CCOC1)C2.O=C(O)C(F)(F)F.O=C(O)C(F)(F)F.O=C(O)C(F)(F)F (centres undefined),106.1
10,c1ccc(CCN2CCOC3(CCc4ccccc43)C2)nc1 (centres undefined),-3.634
11,CO[C@@H]1CCN(c2ncc(F)cn2)[C@@H]2CN(CC3CC3)C[C@@H]21,9.085
12,Cl.O=C(Nc1ccccc1)C1=NOC2(CCNCC2)C1,-4.719
13,Cc1ccc2c(c1)C(NC1CC1)CC21CCNCC1.Cl (centres undefined),121
14,O=C1CO[C@H]2CN(Cc3cccnc3)C[C@H]2N1,0.8904
15,CCCc1nc(N2CCCN3CCC[C@H]3C2)c2cnn(C)c2n1,64.99
16,CN1CCCC(c2ccc(N3CCOCC3)cn2)C1.Cl (centres undefined),96.78
17,c1ccc(CNc2ncc(CN3CC[C@H]4CC[C@@H](C3)N4)cn2)cc1,-14.93
18,CNCCc1nc2cc(Cl)ccc2[nH]1.Cl.Cl,8.686
19,O=C(NC[C@H]1C[C@@H]2CCN1C[C@@H]2CN1CCCCC1)Nc1ccccc1,-4.847
20,COCCN1CCN(c2cc(OC)ncn2)Cc2ccc(C)nc21,108.6

row,Compound,Percent Effect [%]
1,CNC(=O)[C@H]1C[C@@H]2CN(c3cc(OC)ncn3)C[C@@H]2N1C(C)C,-9.424
2,CNC(=O)CN1CCOCC2(CCCN(Cc3cccnc3)C2)C1.O=C(O)C(F)(F)F.O=C(O)C(F)(F)F.O=C(O)C(F)(F)F (centres undefined),-4.883
3,O=C(Nc1cccnc1)[C@H]1CN(C2CCCC2)C[C@H]2OCC[C@@H]12.O=C(O)C(F)(F)F.O=C(O)C(F)(F)F,2.861
4,O=S1(=O)CCC(n2cc(C3=CCN(CCn4cccc4)CC3)cn2)C1 (centres undefined),-6.845
5,Cc1ccc2c(c1)C1(CCNCC1)CC2NC1CC1.Cl.Cl (centres undefined),133.8
6,O=C(O)C(F)(F)F.O=C(O)C(F)(F)F.c1ccc(COC[C@H]2CC[C@H]3[C@H](CCN3Cc3cccs3)O2)nc1,0.5679
7,CCS(=O)(=O)N1CCc2c(COCCN(C)C)cncc2C1.O=C(O)C(F)(F)F.O=C(O)C(F)(F)F,97.71
8,O=C(c1ccc(-n2ccnc2)nc1)N1CCN2CCCCC2C1 (centres undefined),-5.274
9,COCCCN1CCCC12CCN(Cc1cccnc1OC)CC2.O=C(O)C(F)(F)F.O=C(O)C(F)(F)F,-1.56
10,CC(C)N1CCO[C@H]2CN(Cc3cc[nH]n3)C[C@H]21.O=C(O)C(F)(F)F.O=C(O)C(F)(F)F,92.97
11,O=C(NCc1ccccn1)[C@@H]1COC[C@H]2CNC[C@H]21,-0.4259
12,Cl.O=C(N[C@H]1CN[C@H]2CCCO[C@H]21)c1ccno1,-7.03
13,CC(C)c1cc(N2CCC3(CC2)CN(C)CCN3C)ncn1,-0.4054
14,O=C(C1CCCCC1)N1C[C@@H]2CCNC[C@@H]21,-27.82
15,Cc1noc(C)c1CN1CCCC2(CCN(CC3CCCC3)C2)C1.O=C(O)C(F)(F)F (centres undefined),102.6
16,O=C(C[C@H]1[C@H]2CN(Cc3ccncc3)C[C@@H]12)N1CCCC1.O=C(O)C(F)(F)F.O=C(O)C(F)(F)F,16.46
17,CCS(=O)(=O)N1CCC2(C1)C(=O)N(C)CCN2Cc1ccncc1.O=C(O)C(F)(F)F.O=C(O)C(F)(F)F (centres undefined),-0.1551
18,CC(C)N(C)Cc1cncc2c1CCN(Cc1ccoc1)C2.Cl.Cl.Cl,91.96
19,CN1CCC2(CC1)CNC(=O)c1ccccc1O2,-4.791
